HT1080 IDH1KD tx – qHTS for induction of synthetic lethality in tumor cells producing 2HG: qHTS for the HT-1080-IDH1KD cell line | HT-1080 IDH1 knockdown viability, ATP luminescence, 48 h | Potency, µM (top dose mostly 46.1 µM), without a hit: top-dose activity, negative = toxicity, actives largely listed as cytotoxic | AID 686971, 2013 | 2% of 360,000 active;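 further: potency means the concentration at half of the fitted maximal effect; 0% = DMSO wells and -100% = cell-free medium wells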
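Knockdown cells (IDH1KD HT-1080) received compounds 2 h after plating at 750 cells/well and were kept 48 h at 37 °C in 5% FBS RPMI. A CellTiter-Glo luminescence read gave % activity for curve fitting.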
12-LOX inh – Primary qHTS assay for inhibitors of human arachidonate 12S-lipoxygenase (ALOX12): Round 2 | Polyunsaturated fatty acid lipoxygenase ALOX12 (Homo sapiens), P18054 | purified 12hLO, xylenol orange hydroperoxide absorbance | Potency, µM (highest dose often 108 µM), without a hit: at the highest dose activity change, negative = inhibition, hits mostly inhibitors | 1.1% of 580,000 active | AID 1671190, 2021; further: potency means the concentration at half of the fitted maximal effect
Target sequence (P18054 whole entry, looked up): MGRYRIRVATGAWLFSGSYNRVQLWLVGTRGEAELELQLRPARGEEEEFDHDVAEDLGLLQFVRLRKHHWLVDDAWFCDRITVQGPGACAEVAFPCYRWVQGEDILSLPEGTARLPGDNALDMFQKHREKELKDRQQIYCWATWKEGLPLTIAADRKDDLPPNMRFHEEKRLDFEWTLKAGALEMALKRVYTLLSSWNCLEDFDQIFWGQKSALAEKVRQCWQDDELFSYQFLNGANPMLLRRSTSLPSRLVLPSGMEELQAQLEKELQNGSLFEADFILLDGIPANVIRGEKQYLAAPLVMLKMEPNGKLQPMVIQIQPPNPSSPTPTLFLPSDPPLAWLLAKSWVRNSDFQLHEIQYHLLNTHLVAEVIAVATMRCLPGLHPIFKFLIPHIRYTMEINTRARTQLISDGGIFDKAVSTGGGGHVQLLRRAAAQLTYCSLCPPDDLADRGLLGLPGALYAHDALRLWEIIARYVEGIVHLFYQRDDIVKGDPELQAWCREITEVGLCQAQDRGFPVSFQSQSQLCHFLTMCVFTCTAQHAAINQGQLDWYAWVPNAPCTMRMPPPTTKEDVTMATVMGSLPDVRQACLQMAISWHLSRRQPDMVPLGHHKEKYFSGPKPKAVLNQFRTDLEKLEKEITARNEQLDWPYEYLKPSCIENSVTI
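Purified human 12hLO (150 nM final) in 25 mM Hepes, 0.01% Triton X-100, pH 7.0 was preincubated 15 min at room temperature with compound. Then 40 uM arachidonic acid was added, 30 min. Hydroperoxide was read by Fe-XO absorbance ratio 573/405 nm.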
HT1080-NT tox – qHTS for induction of synthetic lethality in tumor cells producing 2HG: qHTS for the HT-1080-NT fibrosarcoma cell line | 1.6% of 360,000 active | HT-1080-NT fibrosarcoma viability, CellTiter-Glo ATP luminescence, 48 h | AID 686970, 2013 | Potency, µM (series often up to 46.1 µM), for inactives: top-dose activity, negative = less viability, usual class: cytotoxic;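 further: NT is the 2HG producing partner of a matched IDH1 knockdown line; potency means the concentration at half of the fitted maximal effect; 0% = DMSO-treated cells and -100% = media-only wells without cells; nearly all actives have a fitted effect of over 55% in size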
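Luminescent CellTiter-Glo readout after 48 hours of compound exposure at 37 degrees C defined viability of HT-1080-NT cells. Activity was normalized to DMSO wells and cell-free media wells; concentration-response curves were fitted and assigned curve classes.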
IL1B secr inh – qHTS for Inhibitors of Inflammasome Signaling: IL-1-beta AlphaLISA Primary Screen; THP-1 LPS/ATP IL-1B secretion, AlphaLISA, 16 h; hits give low values; activity change, % at 57.5 µM; 4.7% of 360,000 active; in the data active means activity change below about -50%; inconclusive means mostly about -30% to -49%
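THP-1 cells pretreated 1 hr with compounds (up to 57.5 uM final), then stimulated with LPS (250 ng/mL final) plus ATP (1.25 mM final); secreted IL-1B measured by AlphaLISA after 16 hr, decreased signal indicating inhibition.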
DT40 TDP1 no CPT – qHTS for Inhibitors of human tyrosyl-DNA phosphodiesterase 1 (TDP1): qHTS in cells in absence of CPT. DT40 Tdp1-/- hTDP1 cells, no CPT, ATP luminescence, 48 h. Potency, µM (series often up to 46.2 µM), inactives show top-dose activity change, negative = growth inhibition, actives largely listed as inhibitors. 15% of 420,000 active. AID 686978, 2013; further: potency means the concentration at half of the fitted maximal effect; nearly all actives have a fitted effect of over 55% in size
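Readout: luminescence from CellTiter-Glo after 30 min in the dark at RT. Cells: DT40 Tdp1-/- with stable hTDP1, 400/well. Exposure: compounds alone, ≥48 hr, 37 °C.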
DT40 TDP1 CPT – qHTS for Inhibitors of human tyrosyl-DNA phosphodiesterase 1 (TDP1): qHTS in cells in presence of CPT; chicken DT40 Tdp1-/-;hTDP1 cells + 20 nM CPT, ATP luminescence, 48 h; Potency, µM (top dose mostly 46.2 µM), for inactives: top-dose activity change, negative = growth inhibition, most hits filed as inhibitors; 12% of 420,000 active; AID 686979, 2013; further: potency means the concentration at half of the fitted maximal effect; nearly all actives have a fitted effect of over 55% in size
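Cell growth measured by CellTiter-Glo luminescence after a minimum 48 h, 37 C compound exposure with 20 nM CPT in Tdp1-knockout DT40 cells stably expressing hTDP1, seeded 400/well; qHTS titration format.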
Active calls of the source: *; ? = inconclusive; / = not tested or not shown; [ ] = another dose, or the depositor's remark. Only a selection was taken, and hits are over-represented in it overall. Unless noted, the call rests on the fitted dose curve; in most records, active means well fitted curve in the direction sought with a large enough effect; inconclusive means small, poorly fitted or top-dose-only effect, or another doubt; inactive means no such curve, though single readings can be large; an effect the other way counts as inactive or inconclusive. Unless noted, on the % scale 0 is the no-effect control and ±100 the full control effect.

SMILES | HT1080 IDH1KD tx | 12-LOX inh | HT1080-NT tox | IL1B secr inh | DT40 TDP1 no CPT | DT40 TDP1 CPT
COc1cccc(C(c2nnnn2Cc2ccccc2)N2CCC(n3c(=O)[nH]c4ccccc43)CC2)c1OC (stereo not drawn) | ? | -24% | 21µM* | 0 | 3.3µM* | 2.6µM*
COc1ccccc1N1CCN(S(=O)(=O)c2c(C)ccc3nsnc23)CC1 | ? | 27% | -19% | -17 | ? | -21%
COc1ccccc1-n1c(/C=C/c2ccc(O)cc2)nc2ccccc2c1=O | 0% | 0% | -9% | ? | ? | ?
C=CCOC(=O)COc1cc(C)cc2oc(=O)c3c(c12)CCC3 | -7% | -8% | -6% | -24 | -7% | -6%
CN1Cc2ccccc2-n2ccnc2C12CCN(C(=O)c1cccc(Cl)c1)CC2 | / | 15% | / | / | / | /
CSc1ccc(CN2CCN(C(=O)COc3ccc(C)cc3)CC2)cc1 | -14% | ? | 0% | -22 | 18µM* | ?
CN(C)C(=O)Oc1ccc(C(=O)c2ccccc2)cc1 | 0% | 6% | 1% | -6 | -8% | -6%
Clc1ccc(CCC(Cn2ccnc2)Sc2c(Cl)cccc2Cl)cc1 (stereo not drawn) | ? | ? | ? | 0 | 26µM* | ?
COc1ccc(C=C2C(=O)NC(=S)NC2=O)cc1 | 1% | ? | -3% | 0 | ? | ?
CC12CCC3c4ccc(OP(=O)(N5CC5)N5CC5)cc4CCC3C1CCC2=O (stereo not drawn) | 8% | 24% | 11% | 40 | 13µM* | 15µM*
COc1ccc(OP(=O)(Nc2ccccc2)Nc2ccccc2)cc1 | -23% | 22% | 3% | -2 | -12% | -17%
CCCC1=Nc2cc(C(=O)NC3CCC(C)CC3)ccc2Sc2ccccc21 (stereo not drawn) | / | -1% | / | / | 4.1µM* | 6.5µM*
CCCCC[C@@H]1CCCCC[C@@H](O)C[C@H](O)[C@H](O)/C=C/C(=O)O1 | 8% | 5% | 1% | 13 | ? | ?
C[C@@H]1CNC(=O)c2c(C(=O)Nc3ccc(CNC(=O)OC(C)(C)C)cc3)ncn21 | -10% | 10% | -12% | -12 | 9.2µM* | 23µM*
COc1ccc(-c2cn(C[C@H]3CC4CCN3C[C@@H]4C(=O)NCCNC(C)=O)nn2)cc1 (stereo partly drawn) | / | 15%[176 µM] | / | / | / | /
O=C1NC(=S)NC(=O)C1=Cc1cccc2cc3ccccc3cc12 | ? | -27% | ? | -99* | 2.6µM* | 5.2µM*
CS(=O)(=O)N(CC(=O)N1CCN(Cc2ccc3c(c2)OCO3)CC1)Cc1ccc(Cl)cc1 | ? | -4% | -9% | -14 | ? | 11µM*
COc1ccc2c(c1)NP(=S)(Oc1ccccc1)N2 (stereo not drawn) | 4% | -14% | 8% | 5 | 15µM* | ?
O=c1[nH]c2ccccc2n1C1CCN(Cc2ccc(-c3[nH]c4cc5ncnc5cc4nc3-c3ccccc3)cc2)CC1 | ? | -23%[57.4 µM] | ? | 0 | 2.9µM* | 2.3µM*
CCn1nccc1C(=O)N1[C@H]2CC[C@@H]1c1cnc(-c3ccccc3)nc1C2 | / | -3% | / | / | / | /
CCc1ccccc1N1C(=O)/C(=C/c2ccc(N3CCN(C)CC3)o2)C(=O)NC1=S | 3% | ? | 4% | -1 | ? | -26%
COc1cc(/C=C/c2ccc3ccccc3[n+]2C)cc(OC)c1OC | / | / | / | / | 13µM* | ?
CC[C@H](OC(C)=O)C(C[C@H](C)N(C)C)(c1ccccc1)c1ccccc1 | ? | -4% | ? | / | 23µM* | ?
O=C(c1ccco1)c1cn(Cc2ccccc2Cl)c2ccccc12 | ? | 12% | 5% | -16 | ? | 18µM*
COCc1cc(C)c(C#N)c(=S)[nH]1 | 12% | / | 12% | 36 | 0.82µM* | 1.2µM*
SMILES | HT1080 IDH1KD tx | 12-LOX inh | HT1080-NT tox | IL1B secr inh | DT40 TDP1 no CPT | DT40 TDP1 CPT
CC(C)CN1CC[C@@]2(CCCN(C(=O)Oc3ccccc3)C2)C1 | / | 3%[57.4 µM] | / | / | -11% | 4%
Cn1cccc1/C=C1/C(=O)NC(=O)N(Cc2ccc(F)cc2)C1=O | -16% | ? | ? | 43 | 9.2µM* | 12µM*
Cc1ccc(OP2(=O)Nc3cc(C)c(C)cc3S2)cc1 (stereo not drawn) | ? | 20µM* | ? | -69* | ? | ?
COc1ccccc1N=c1scc(-c2ccc(S(=O)(=O)N3CCCC3)cc2)n1C | / | -20% | / | / | 2.9µM* | 5.2µM*
Cn1nc(C2CCCCC2)cc1[C@H]1CN2CC[C@H]1C[C@@H]2CNC(=O)Nc1ccccc1 | / | -6%[176 µM] | / | / | / | /
O=C1Nc2ccccc2C12CCN(Cc1ccsc1)CC2 | / | -4%[12.5 µM] | / | / | / | /
O=[S+]1([O-])NCC2(CCN(Cc3ccccc3)C2)Oc2ncccc21 (stereo not drawn) | / | 5%[6.33 µM] | / | / | / | /
COC(=O)C1=C(c2ccc(Cl)c(C(F)(F)F)c2)C[C@@H]2CC[C@H]1N2C(=O)NCc1cc(C)oc1C(F)(F)F | -28% | -5% | -18% | -29 | 21µM* | ?
CN(C)NC(=O)CCC(=O)O | / | -2%[57.4 µM] | / | / | / | /
CN(C)C(=O)Oc1ccc2oc(=O)cc(-c3cc4ccccc4o3)c2c1 | 7% | 0% | 4% | 0 | -13% | -23%
CC(=O)O/C(=C1\CC2C3CC=C4CC(OC(C)=O)CCC4(C)C3CCC2(C)C1=O)C(F)(F)F (stereo not drawn) | -6% | -11% | 1% | 33 | 3.7µM* | 4.6µM*
COc1cccc(C2=CC(c3cc(Br)ccc3F)n3nnnc3N2)c1 (stereo not drawn) | / | 1% | / | / | 1.3µM* | 1.3µM*
CN1CCN(c2nc3ccccn3c(=O)c2C=C2C(=O)N(C)C(=O)N(C)C2=O)CC1 | 8% | / | 7% | 27 | -3% | 1%
